The whole screen tested about 2,000 compounds, of which about 80 (4%) were called active. Not all results are given here. Values without a mark were called inactive.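 How the source made its calls: active means aptamer displacement above 40%, near three times the noise of non-fluorescent compounds, on plates passing quality checks; inactive means the rest.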

In PubChem BioAssay AID504451 (NMMLSC, 2011) one finds aptamer displacement data, which are given here for 24 compounds.

The test deals with Beta-adrenergic receptor kinase 1 (Homo sapiens) (UniProt P25098). As to the kind of experiment: GRK2 aptamer-displacing inhibitors, retest, confirmation, biochemical, cherry pick 1, bead flow cytometry (AID 504451).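 Further: negative values mostly reflect intrinsic compound fluorescence rather than true enhancement.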 The note with it: bead-bound GRK2, FAM-aptamer displacement, at 10 µM, active compounds read high. (Flow cytometry measures light scatter and fluorescence of single cells or particles in a stream.)
Chain of Beta-adrenergic receptor kinase 1 (Homo sapiens) (P25098 whole entry, looked up): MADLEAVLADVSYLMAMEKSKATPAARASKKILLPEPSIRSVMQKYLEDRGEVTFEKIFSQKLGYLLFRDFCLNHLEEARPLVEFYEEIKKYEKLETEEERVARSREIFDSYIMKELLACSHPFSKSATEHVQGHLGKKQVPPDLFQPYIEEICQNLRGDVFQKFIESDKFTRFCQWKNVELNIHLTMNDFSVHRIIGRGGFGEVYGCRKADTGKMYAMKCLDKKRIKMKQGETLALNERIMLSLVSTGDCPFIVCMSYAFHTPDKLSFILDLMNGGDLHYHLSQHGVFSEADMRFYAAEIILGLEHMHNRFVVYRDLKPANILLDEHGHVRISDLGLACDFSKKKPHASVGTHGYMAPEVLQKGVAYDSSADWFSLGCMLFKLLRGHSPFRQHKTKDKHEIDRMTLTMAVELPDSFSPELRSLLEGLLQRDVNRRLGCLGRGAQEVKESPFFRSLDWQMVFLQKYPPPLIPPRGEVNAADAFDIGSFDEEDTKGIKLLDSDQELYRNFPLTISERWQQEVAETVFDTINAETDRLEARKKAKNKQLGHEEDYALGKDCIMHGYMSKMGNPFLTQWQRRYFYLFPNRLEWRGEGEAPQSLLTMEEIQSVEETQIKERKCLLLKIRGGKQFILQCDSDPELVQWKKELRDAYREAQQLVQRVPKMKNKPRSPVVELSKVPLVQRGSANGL
With `Cc1nc(Nc2ccccc2F)c2nnn(Cc3ccccc3Cl)c2n1`, the aptamer displacement is 0.75%. As for `CCOc1ccccc1C(=O)NCc1ccco1`, the figure is -1.88%. The value for `CNS(=O)(=O)c1cccc(C(=O)NCC2CCCCC2)c1` was 3.13%; that for `CCCCn1nc(C(=O)OCC(=O)Nc2sccc2C(N)=O)c2ccccc2c1=O` was -3.95%. For the compound `CCOC(=O)C1CCCN(Cc2nc(N)nc(Nc3ccc(C)cc3)n2)C1` (centres undefined), the aptamer displacement is 0.86%. On to `O=c1[nH]c(SCc2ccccc2)nnc1-c1ccccc1`, for which the aptamer displacement is -4.45%. As for `COc1ccc(NC(=O)CN(C)C(=O)c2cc(-c3ccc(C)o3)nc3ccccc23)cc1`, the figure is 1.02%; as for `CC(C)CN(C(=O)c1cccc(S(=O)(=O)N2CCCCC2)c1)C1CCS(=O)(=O)C1` (centres undefined), 0.16%; as for `Cc1cc(C(=O)NC2CCN(Cc3ccccc3)CC2)n[nH]1`, -6.63%.

With `C/C(=N\Nc1nc2ccccc2[nH]1)c1cccs1`, the aptamer displacement was -0.6%. As for `COc1ccc(-n2nc(C(=O)NCC(=O)N3CCCCCC3)c3ccccc3c2=O)cc1Cl`, the figure is -1.64%; as for `OC(CN=c1sc2ccccc2n1CC(O)COc1ccccc1)COc1ccccc1` (centres undefined), 1.11%.

Consider `O=C(COC(=O)c1ccc(F)cc1F)Nc1ncccn1`, for which the aptamer displacement is 39.1%. As to `COC(=O)N/N=C/c1ccc(/C=N/NC(=O)OC)cc1`, the aptamer displacement was -0.84%. The value for `O=C(COc1ccccc1)NCCc1nc2ccccc2[nH]1` was 22.4%; that for `COCCn1c(C)cc(C(=O)CN2c3cccc4cccc(c34)S2(=O)=O)c1C` was 5.59%; that for `CN/C(=C\[N+](=O)[O-])NCCSCc1csc(CN(C)C)n1` was 1.33%.

As to `CC(=O)N1CC[n+]2c(-c3ccc([N+](=O)[O-])cc3)csc21`, the aptamer displacement is -2.74%. As for `Cn1c(=O)[nH]c(=O)c2c1nc(N1CCN(C(c3ccccc3)c3ccccc3)CC1)n2CCO`, the figure is -8.5%; as for `O=C(c1ccc(Cl)cc1)c1ccc(OCC(O)CN2CCCCC2)cc1` (centres undefined), -0.78%. Turning to `CCCc1nc2ccccc2c(=O)n1NC(=O)c1c(O)c2ccccc2[nH]c1=O`, the aptamer displacement was -0.69%. As for `O=S(=O)(Nc1ccc(-c2ccc(N3CCOCC3)nn2)cc1)c1cc(Cl)ccc1Cl`, the figure is 1.37%; as for `CSc1nc2ccccc2c(=O)n1Cc1ccc(F)cc1`, 1.65%. For `O=C(Nc1nnc(-c2ccccc2)o1)c1cccc(S(=O)(=O)N2CCOCC2)c1`, the aptamer displacement is -3.8%.
